Common to all, as to set-up: scale not given: direction of the effect not stated beside the values
The target of experiment [1] is Protein translocase subunit SecA (Escherichia coli (strain K12)) (UniProt P10408). The experiment can be described thus: Assay to Identify E. coli SecA ATPase Inhibitors. Format: functional. The note with it: 30 µM.
In experiment [2] the target is T1, Ubiquitin-activating enzyme e1, putative (Leishmania donovani (strain BPK282A1)) (UniProt E9BSI1).
T1 sequence (whole entry): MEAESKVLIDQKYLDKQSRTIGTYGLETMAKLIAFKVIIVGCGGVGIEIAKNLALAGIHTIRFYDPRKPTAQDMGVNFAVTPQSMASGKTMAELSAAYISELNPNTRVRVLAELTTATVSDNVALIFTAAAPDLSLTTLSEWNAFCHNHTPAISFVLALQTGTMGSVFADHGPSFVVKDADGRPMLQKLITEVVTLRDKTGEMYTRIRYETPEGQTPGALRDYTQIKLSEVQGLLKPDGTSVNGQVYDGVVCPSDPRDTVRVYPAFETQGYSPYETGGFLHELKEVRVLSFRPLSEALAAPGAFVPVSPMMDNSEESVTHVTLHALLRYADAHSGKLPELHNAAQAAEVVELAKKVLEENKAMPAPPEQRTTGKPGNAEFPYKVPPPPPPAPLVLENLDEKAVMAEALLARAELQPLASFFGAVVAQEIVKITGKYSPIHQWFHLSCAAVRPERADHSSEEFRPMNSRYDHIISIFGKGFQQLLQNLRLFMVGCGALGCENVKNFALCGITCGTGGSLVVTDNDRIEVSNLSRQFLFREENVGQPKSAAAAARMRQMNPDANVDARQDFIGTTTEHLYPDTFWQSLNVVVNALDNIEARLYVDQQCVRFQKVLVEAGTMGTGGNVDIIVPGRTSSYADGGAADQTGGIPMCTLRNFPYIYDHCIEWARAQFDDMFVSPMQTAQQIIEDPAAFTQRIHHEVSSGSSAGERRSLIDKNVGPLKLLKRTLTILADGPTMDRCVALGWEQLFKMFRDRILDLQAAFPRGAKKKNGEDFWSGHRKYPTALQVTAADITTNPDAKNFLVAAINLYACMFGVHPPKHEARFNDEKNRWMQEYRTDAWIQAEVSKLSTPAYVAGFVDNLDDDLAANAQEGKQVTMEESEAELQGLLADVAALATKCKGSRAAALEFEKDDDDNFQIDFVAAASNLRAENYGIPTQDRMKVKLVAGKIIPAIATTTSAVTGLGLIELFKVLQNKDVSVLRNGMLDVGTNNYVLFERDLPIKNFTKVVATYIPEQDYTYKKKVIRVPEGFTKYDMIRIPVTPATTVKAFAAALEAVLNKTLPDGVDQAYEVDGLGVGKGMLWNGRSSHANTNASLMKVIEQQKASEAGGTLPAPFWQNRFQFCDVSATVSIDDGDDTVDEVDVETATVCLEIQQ
As to the kind of experiment: Leishmania donovani Ubiquitin Activating Enzyme (LdE1). Format: functional. The note with it: 30 µM.

The target of experiment [3] is AMP-activated protein kinase, AMPK (Homo sapiens) (UniProt P54646+O43741+P54619+Q9UGJ0+Q9Y478+Q13131+Q9UGI9). The experiment can be described thus: AMP-dependent Kinase enzyme assay. An in vitro enzyme assay that detects ADP turnover that is directly proportional to AMPK activity. This uses naive AMPK that is activated during the assay with MK-8722. The note with it: 30 µM. Format: functional.

Experiment [4] concerns the target Sialic acid-binding Ig-like lectin 9 (Homo sapiens) (UniProt Q9Y336). The experiment can be described thus: Hs-Siglec9 ALPHAscreen SOP 20170721. The settings on record: 10 µM.
Experiment [5] deals with Trypanosoma cruzi. The experiment can be described thus: Trypanosoma cruzi phosphomannomutase and mannose-1-phosphate guanylyltransferase assay. Format: functional. The settings on record: 10 µM.
The target in experiment [6] is T2, Arginase-2, mitochondrial (Homo sapiens) (UniProt P78540).
T2 sequence (whole entry): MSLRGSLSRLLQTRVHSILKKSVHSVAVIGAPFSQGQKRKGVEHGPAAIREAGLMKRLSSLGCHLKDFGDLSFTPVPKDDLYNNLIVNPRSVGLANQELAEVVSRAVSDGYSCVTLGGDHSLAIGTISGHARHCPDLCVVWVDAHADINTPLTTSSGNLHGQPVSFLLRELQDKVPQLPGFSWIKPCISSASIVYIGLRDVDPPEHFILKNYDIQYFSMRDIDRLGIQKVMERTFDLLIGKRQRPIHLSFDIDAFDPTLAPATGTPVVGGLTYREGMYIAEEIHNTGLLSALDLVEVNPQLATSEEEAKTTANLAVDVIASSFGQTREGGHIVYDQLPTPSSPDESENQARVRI
As to the kind of experiment: in vitro enzyme assay to detect the production of urea directly proportional to the activity of Arginase II. Note: in the data most compounds retested in dose-response had high values. The note with it: 33.3 µM. Format: functional.

Experiment [7] addresses T3, Proteasome subunit beta (Trypanosoma cruzi) (UniProt O96673).
T3 sequence (whole entry): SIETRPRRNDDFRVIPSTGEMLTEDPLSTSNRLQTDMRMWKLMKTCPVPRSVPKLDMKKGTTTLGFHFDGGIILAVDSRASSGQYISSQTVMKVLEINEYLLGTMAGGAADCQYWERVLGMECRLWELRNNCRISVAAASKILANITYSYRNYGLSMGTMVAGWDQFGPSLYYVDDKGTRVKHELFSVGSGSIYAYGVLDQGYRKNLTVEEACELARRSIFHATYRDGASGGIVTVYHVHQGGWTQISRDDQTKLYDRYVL
The experiment can be described thus: Trypanosoma cruzi proteasome chymotrypsin-like activity (TcProtChymo) assay. Note: in the data most compounds retested in dose-response had high values. Format: functional. The settings on record: 9.37 µM.

For experiment [8], the species on record is Homo sapiens. As to the kind of experiment: To identify inhibition of the IFN signalling (Jak-Stat) pathway via expression of an eGFP reporter gene under the control of an IFN-stimulated response element (ISRE) containing MxA promoter. Format: functional. The note with it: 30 µM. For orientation: A reporter such as luciferase makes a cellular process visible.

Experiment [9] addresses T4, Tyrosyl-tRNA synthetase, putative (Trypanosoma cruzi (strain CL Brener)) (UniProt Q4DSP6).
T4 sequence (whole entry): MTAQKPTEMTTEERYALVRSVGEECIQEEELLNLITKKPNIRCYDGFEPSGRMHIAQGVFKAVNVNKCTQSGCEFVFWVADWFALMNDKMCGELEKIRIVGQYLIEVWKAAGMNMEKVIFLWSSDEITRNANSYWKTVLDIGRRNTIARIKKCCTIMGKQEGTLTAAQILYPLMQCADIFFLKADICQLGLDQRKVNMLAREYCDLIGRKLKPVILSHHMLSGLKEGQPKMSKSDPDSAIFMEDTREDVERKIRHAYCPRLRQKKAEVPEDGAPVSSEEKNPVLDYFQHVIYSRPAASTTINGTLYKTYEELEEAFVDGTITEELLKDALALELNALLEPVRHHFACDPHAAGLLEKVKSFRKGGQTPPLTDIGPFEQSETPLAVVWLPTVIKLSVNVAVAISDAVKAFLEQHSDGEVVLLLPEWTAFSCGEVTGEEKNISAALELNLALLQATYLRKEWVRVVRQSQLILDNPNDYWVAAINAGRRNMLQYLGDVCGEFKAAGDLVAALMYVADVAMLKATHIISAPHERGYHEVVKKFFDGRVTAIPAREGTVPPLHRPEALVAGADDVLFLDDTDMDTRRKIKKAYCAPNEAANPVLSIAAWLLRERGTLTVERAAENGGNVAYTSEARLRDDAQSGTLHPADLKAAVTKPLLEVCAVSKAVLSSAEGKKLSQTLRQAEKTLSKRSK
The experiment can be described thus: Trypanosoma cruzi tyrosyl tRNA synthetase (TcYRS) _High Tyrosine SOP. Note: in the data most compounds retested in dose-response had high values. Format: functional. The settings on record: 30 µM.

For experiment [10], the target named is T4, Tyrosyl-tRNA synthetase, putative (Trypanosoma cruzi (strain CL Brener)). As to the kind of experiment: Trypanosoma cruzi tyrosyl tRNA synthetase (TcYRS) SOP. Format: functional. The settings on record: 30 µM.
The target in experiment [11] is Chromo domain-containing protein 1 (Saccharomyces cerevisiae (strain ATCC 204508 / S288c) (Baker's yeast)) (UniProt P32657). As to the kind of experiment: ScCHD-1 Enzyme Inhibition Assay. Note: in the data most compounds retested in dose-response had high values. The note with it: 30 µM. Format: functional.
Chromo domain-containing protein 1 (Saccharomyces cerevisiae (strain ATCC 204508 / S288c) (Baker's yeast)), sequence (P32657 whole entry, the tested form may be a part): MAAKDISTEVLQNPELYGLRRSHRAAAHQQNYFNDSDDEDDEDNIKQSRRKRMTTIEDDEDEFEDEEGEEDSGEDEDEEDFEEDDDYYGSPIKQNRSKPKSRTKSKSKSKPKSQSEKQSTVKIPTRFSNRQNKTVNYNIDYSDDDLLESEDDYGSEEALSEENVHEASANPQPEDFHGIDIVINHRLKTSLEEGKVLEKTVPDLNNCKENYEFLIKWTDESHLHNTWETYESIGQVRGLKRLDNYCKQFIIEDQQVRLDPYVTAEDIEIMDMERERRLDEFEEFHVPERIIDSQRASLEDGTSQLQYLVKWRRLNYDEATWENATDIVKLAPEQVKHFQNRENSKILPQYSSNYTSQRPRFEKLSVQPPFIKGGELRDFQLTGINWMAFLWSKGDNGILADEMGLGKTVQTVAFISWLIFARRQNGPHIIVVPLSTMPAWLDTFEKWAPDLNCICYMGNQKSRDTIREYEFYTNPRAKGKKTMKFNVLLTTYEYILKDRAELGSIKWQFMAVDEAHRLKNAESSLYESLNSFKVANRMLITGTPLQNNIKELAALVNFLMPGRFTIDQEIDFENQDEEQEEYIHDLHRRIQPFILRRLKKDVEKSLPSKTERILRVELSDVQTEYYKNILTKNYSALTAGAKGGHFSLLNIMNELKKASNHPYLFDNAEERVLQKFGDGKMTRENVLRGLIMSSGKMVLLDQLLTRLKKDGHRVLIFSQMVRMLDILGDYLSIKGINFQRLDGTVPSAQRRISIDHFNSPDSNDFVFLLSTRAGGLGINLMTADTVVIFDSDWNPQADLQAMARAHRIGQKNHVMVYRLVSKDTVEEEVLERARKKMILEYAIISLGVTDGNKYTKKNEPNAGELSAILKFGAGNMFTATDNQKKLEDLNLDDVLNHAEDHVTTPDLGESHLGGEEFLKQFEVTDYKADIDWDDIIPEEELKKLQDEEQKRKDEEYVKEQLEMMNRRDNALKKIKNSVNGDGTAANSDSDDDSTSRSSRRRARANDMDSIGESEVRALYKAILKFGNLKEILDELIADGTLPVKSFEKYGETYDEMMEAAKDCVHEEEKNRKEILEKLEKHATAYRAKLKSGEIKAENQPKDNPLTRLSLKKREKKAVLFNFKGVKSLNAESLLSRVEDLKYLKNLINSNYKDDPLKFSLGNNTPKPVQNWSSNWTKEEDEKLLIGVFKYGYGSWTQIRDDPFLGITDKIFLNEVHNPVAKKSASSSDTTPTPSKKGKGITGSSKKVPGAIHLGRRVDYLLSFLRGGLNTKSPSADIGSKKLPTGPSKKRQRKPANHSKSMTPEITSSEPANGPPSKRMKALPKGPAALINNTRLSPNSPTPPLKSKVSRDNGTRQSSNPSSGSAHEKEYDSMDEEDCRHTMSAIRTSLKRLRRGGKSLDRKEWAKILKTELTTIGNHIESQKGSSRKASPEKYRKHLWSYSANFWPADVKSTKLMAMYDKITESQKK

Structures are written as SMILES. For some of these results: Entries with a potency or affinity are not part of this list.

Sialic acid-binding Ig-like lectin 9 (Homo sapiens), sequence (Q9Y336 whole entry): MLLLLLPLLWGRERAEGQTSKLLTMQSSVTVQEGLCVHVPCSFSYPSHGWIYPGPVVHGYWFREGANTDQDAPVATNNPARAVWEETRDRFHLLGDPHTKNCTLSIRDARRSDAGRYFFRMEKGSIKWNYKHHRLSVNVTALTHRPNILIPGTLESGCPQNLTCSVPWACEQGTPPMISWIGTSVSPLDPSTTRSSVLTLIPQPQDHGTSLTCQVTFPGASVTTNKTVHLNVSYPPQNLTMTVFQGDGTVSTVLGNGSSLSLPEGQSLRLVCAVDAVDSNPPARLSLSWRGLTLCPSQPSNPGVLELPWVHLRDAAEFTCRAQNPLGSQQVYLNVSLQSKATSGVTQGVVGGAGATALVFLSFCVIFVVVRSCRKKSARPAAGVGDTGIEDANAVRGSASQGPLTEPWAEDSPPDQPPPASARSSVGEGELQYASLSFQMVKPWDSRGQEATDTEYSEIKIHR
Protein translocase subunit SecA (Escherichia coli (strain K12)), sequence (P10408 whole entry): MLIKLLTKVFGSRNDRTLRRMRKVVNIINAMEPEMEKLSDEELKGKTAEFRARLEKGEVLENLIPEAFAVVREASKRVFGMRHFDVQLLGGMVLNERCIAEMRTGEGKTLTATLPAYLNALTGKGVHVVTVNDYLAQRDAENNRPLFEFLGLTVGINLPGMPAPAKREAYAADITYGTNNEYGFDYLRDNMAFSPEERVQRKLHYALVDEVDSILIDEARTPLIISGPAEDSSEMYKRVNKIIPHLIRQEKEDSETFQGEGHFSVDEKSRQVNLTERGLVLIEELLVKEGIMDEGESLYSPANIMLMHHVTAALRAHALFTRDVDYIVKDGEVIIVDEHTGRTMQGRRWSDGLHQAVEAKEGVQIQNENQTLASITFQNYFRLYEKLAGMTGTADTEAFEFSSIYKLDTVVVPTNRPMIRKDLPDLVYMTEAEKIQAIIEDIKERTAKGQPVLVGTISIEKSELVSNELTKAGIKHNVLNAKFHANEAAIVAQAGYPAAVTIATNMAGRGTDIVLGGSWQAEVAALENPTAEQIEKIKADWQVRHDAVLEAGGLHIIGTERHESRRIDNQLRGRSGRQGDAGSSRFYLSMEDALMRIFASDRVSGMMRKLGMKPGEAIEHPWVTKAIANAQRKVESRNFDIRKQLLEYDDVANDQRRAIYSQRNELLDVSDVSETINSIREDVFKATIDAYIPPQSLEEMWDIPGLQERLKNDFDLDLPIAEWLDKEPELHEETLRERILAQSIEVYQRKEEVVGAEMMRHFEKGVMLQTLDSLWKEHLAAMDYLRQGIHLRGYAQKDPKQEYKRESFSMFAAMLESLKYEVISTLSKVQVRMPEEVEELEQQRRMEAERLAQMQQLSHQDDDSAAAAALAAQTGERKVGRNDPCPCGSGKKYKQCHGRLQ

On to `CC(C)OCc1ncn2c1CN(Cc1cccs1)CCC2`, for which the Percent Effect is -1.74% in [1]; -2.7% in experiment [2]; -26.4% in experiment [3]; 0.954% in experiment [4]; -2.25% in [5]; -2.23% in experiment [6]. The Percent Effect was 9.04% in experiment [7]; 12.4% in [8]; -2.16% in [9]; 2.56% in experiment [10]; -2.17% in experiment [11].

In the case of `Fc1ccc(-c2nnc(CN3CCOC(Cn4cncn4)C3)o2)cc1` (stereo not drawn), the Percent Effect in experiment [1] was -6.46%; in [2], 0%; in experiment [3], 1.39%; in experiment [4], -4.51%; in experiment [5], -2.62%; in experiment [6], 3.56%. In addition, the Percent Effect in experiment [7] was -2.37%; in experiment [8] it was 19.6%; in [9], 0.971%; in [10], -14.6%; in experiment [11], -2.35%.

In the case of `O=C(CNC(=O)N1CCc2c([nH]c3ccc(Cl)cc23)C1)N1CCOCC1`, the Percent Effect was -8.87% in experiment [1]; -4% in experiment [2]; 11.7% in experiment [3]; -3.55% in experiment [4]; -2.55% in experiment [5]; -20.2% in [6]. The Percent Effect was 10.5% in experiment [7]; 7.25% in experiment [8]; -3.17% in [9]; -5.13% in experiment [10]; -12.6% in experiment [11].

For the compound `O=C(Cc1ccc2c(c1)CCO2)N1CCCCC1Cn1cccn1` (stereo not drawn), the Percent Effect in experiment [1] was -5.85%; in [2] it was 10.5%; in [3] it was 0.878%; in experiment [4], 4.66%; in experiment [5] it was 2.24%; in experiment [6], -5.92%. Further, the Percent Effect in experiment [7] is 7.19%; in [8], 7.18%; in experiment [9], 5.32%; in experiment [10], 7.79%; in experiment [11], -7.71%.

Take `Cc1nc(CNCc2c(C)nn(C)c2N2CCOCC2)cs1`: the Percent Effect was -2.88% in experiment [1]; 7.89% in experiment [2]; -0.222% in experiment [3]; 9.92% in [4]; 3.95% in experiment [5]; 2.68% in experiment [6]. Also, the Percent Effect in experiment [7] is 5.68%; in experiment [8], -6.91%; in experiment [9], 4.41%; in [10], -4.88%; in experiment [11], -3.53%.

In the case of `O=C1CC(c2ccccc2)C2(CCN(CC3CC3)CC2)N1` (stereo not drawn), the Percent Effect in experiment [1] is -1.75%; in experiment [2], 10.7%; in experiment [3], 3.12%; in experiment [4] it was -1.87%; in [5], 5.02%; in experiment [6], -55%. For the same compound, the Percent Effect in experiment [7] was 9.23%; in experiment [8], 0.446%; in [9], 5.21%; in [10], 20%; in [11] it was -5.25%.

Take `Cc1noc([C@@]23CCO[C@@H]2CCN(CC2CCOCC2)C3)n1`: the Percent Effect is 2.95% in experiment [1]; 8% in experiment [2]; 7.01% in [3]; 4.21% in experiment [4]; -6.76% in [5]; -51.4% in [6]. Besides, the Percent Effect in [7] is 9.91%; in [8], 2.92%; in experiment [9], 8.33%; in experiment [10], 20%; in experiment [11], -7.02%.

Consider `CCCNC(=O)CNc1ccc(C(=O)N2CCCCC2C)cc1C` (stereo not drawn), for which the Percent Effect in [1] was -7.8%; in experiment [2] it was 18.2%; in experiment [3], 1.99%; in [4], -9.58%; in experiment [5], -8.99%; in [6] it was 0.712%. Moreover, the Percent Effect in [7] was 8.62%; in [8], 35.5%; in experiment [9], 5.83%; in experiment [10] it was 12.2%; in experiment [11], -8%.

These data come from ChEMBL document CHEMBL3988442, “University of Dundee, Small-Polar-MMV Screening Library” (2021).
